{"source": "PubChem BioAssay", "key": {"[1]": {"experiment": "antimalarial activity against Dd2 strain (AID 2302;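 active = growth inhibition above 50% at the single 2 µM test dose, taken to imply half-maximal potency below 2 µM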;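 note: 0% = DMSO untreated growth and 100% = chloroquine plus artemisinin killed control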)", "conditions": "P. falciparum Dd2 in RBCs, LDH growth readout, 72 h; at 2 µM; stronger effect = higher value"}, "[2]": {"experiment": "human hepatoma cell viability loss – ATP luminescence, cytotoxicity control for P. falciparum antimalarial project, primary screen (AID 2303;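 active = inhibition above 50%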;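 note: 0% = DMSO wells and 100% = digitonin-killed cells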)", "conditions": "HepG2 viability, 24-48 h, at 10 µM, stronger effect = higher value"}, "[3]": {"target": "L-lactate dehydrogenase (Plasmodium falciparum (isolate CDC / Honduras)) (UniProt Q27743)", "sequence (Q27743 whole entry, looked up)": "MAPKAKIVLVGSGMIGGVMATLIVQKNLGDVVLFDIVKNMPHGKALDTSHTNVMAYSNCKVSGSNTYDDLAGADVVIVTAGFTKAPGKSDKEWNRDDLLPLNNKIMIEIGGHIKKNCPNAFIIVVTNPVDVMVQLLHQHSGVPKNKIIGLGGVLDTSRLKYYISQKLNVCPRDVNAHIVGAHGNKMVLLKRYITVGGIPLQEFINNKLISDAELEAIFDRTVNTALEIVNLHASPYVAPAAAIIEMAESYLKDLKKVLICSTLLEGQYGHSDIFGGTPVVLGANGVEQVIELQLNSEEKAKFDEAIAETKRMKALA", "experiment": "PfLDH activity inhibition – cell lysate, 3D7 strain, counter-screen for P. falciparum growth inhibition project (AID 2304);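 note: 0% = vehicle and 100% = reference inhibitor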", "conditions": "P. falciparum 3D7 crude extract, LDH APAD/NBT absorbance; at 2 µM; stronger effect = higher value"}, "[4]": {"experiment": "inhibition of 3D7 malaria parasite growth – strain 3D7 (AID 2306);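 note: 0% = DMSO wells and 100% = chloroquine plus artemisinin control wells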", "conditions": "P. falciparum 3D7 erythrocytic growth, LDH absorbance, 72 h; at 2 µM; stronger effect = higher value"}, "[5]": {"target": "Calcium-dependent protein kinase 1 (Plasmodium falciparum (isolate 3D7)) (UniProt P62344)", "sequence (P62344 whole entry, looked up)": "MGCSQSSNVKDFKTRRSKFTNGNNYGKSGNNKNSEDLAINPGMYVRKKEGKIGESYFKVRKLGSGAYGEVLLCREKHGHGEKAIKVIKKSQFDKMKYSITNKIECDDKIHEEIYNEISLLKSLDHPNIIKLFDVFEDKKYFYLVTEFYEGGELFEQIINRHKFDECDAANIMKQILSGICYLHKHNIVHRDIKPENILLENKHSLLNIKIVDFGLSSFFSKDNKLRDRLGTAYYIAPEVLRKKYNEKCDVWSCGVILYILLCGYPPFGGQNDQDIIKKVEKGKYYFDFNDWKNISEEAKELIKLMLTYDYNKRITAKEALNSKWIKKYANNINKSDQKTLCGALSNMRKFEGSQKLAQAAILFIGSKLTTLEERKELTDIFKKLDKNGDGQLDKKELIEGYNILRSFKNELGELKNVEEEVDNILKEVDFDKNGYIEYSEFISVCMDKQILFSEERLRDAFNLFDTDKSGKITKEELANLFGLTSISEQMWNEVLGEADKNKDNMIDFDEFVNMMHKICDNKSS", "experiment": "PfCDPK1 kinase inhibitors, biochemical, TCAMS library (AID 1159585; cut-off not given, nearly all actives have IC50 up to about 0.98 µM;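 note: inhibitors leave more ATP so luminescence rises with inhibition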)", "conditions": "recombinant PfCDPK1, Kinase-Glo ATP depletion luminescence"}, "[6]": {"target": "Plasmodium falciparum protein kinase 6 (PK6, PF3D7_1337100) (UniProt Q8IDW1)", "sequence (Q8IDW1 1-305)": "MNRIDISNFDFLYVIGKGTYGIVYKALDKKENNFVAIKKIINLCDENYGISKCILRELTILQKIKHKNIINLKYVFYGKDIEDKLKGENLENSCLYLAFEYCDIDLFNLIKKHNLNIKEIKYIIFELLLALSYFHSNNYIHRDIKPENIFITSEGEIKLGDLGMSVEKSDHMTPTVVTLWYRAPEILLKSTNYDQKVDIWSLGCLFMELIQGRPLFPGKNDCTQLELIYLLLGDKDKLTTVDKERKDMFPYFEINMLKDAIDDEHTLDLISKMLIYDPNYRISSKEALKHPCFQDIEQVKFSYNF", "experiment": "PfPK6 kinase inhibitors, biochemical, TCAMS library (AID 1159586)", "conditions": "recombinant PfPK6, Kinase-Glo ATP depletion luminescence"}, "[7]": {"target": "Protein kinase 7 (PK7), Plasmodium falciparum 3D7 (PF3D7_0213400) (UniProt Q7YTF7)", "sequence (Q7YTF7 1-343)": "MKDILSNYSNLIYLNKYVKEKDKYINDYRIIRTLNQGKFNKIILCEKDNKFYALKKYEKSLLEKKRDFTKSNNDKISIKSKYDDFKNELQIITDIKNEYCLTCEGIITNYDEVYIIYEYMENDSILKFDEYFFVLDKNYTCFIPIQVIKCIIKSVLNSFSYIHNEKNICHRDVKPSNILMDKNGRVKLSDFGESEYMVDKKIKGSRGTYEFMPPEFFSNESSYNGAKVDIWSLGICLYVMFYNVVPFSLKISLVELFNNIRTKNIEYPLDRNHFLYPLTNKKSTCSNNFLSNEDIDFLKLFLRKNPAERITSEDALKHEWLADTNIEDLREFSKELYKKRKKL", "experiment": "inhibition of Plasmodium PK7 catalytic activity – biochemical, TCAMS antimalarial set, Kinase-Glo luminescence (AID 1159587)", "conditions": "recombinant PfPK7, Kinase-Glo ATP depletion luminescence"}, "[8]": {"target": "Calcium-dependent protein kinase 4 (Plasmodium falciparum (isolate 3D7)) (UniProt Q8IBS5)", "sequence (Q8IBS5 whole entry, looked up)": "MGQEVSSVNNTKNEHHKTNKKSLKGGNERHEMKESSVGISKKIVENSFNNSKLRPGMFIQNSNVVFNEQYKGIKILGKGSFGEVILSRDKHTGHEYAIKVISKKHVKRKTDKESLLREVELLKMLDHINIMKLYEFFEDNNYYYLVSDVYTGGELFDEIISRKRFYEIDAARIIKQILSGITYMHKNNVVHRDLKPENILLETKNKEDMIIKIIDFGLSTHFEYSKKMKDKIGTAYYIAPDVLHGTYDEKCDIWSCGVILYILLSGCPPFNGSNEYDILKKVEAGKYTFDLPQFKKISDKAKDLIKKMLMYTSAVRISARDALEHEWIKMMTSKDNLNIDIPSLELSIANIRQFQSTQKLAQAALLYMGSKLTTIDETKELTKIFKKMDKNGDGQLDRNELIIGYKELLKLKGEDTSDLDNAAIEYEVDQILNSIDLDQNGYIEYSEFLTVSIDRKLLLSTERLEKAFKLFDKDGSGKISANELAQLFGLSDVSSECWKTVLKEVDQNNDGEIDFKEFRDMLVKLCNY", "experiment": "PfCDPK4 kinase inhibitors, biochemical, TCAMS library (AID 1159588; cut-off not given, nearly all actives have IC50 up to about 0.91 µM)", "conditions": "recombinant PfCDPK4, Kinase-Glo ATP depletion luminescence"}}, "note": "A number with no mark means an inactive call. For part of these data: Results with a measured potency or affinity are listed apart. Activity calls are given as the source filed them. Unless noted, the rule behind the calls is not given here.", "data": [{"smiles": "CN(C(=O)Cc1ccc(Cl)c(Cl)c1)C1CCN(CCCCCNC(=O)/C=C/c2ccc(Cl)c(Cl)c2)CC1", "values": [{"measurement": "growth inhibition", "setting": "[1]", "result": 13, "unit": "%"}, {"measurement": "inhibition", "setting": "[2]", "result": "87% (active)"}, {"measurement": "inhibition", "setting": "[3]", "result": -4, "unit": "%"}, {"measurement": "growth inhibition", "setting": "[4]", "result": "84% (active)"}, {"measurement": "outcome", "setting": "[5]", "result": "inactive"}, {"measurement": "outcome", "setting": "[6]", "result": "inactive"}, {"measurement": "outcome", "setting": "[7]", "result": "inactive"}, {"measurement": "outcome", "setting": "[8]", "result": "inactive"}]}, {"smiles": "COc1ccc(NC(=O)CCNc2cc(C)nc(NCCc3ccccc3)n2)cc1", "values": [{"measurement": "growth inhibition", "setting": "[1]", "result": 0, "unit": "%"}, {"measurement": "inhibition", "setting": "[2]", "result": 3, "unit": "%"}, {"measurement": "inhibition", "setting": "[3]", "result": -2, "unit": "%"}, {"measurement": "growth inhibition", "setting": "[4]", "result": "85% (active)"}, {"measurement": "outcome", "setting": "[5]", "result": "inactive"}, {"measurement": "outcome", "setting": "[6]", "result": "inactive"}, {"measurement": "outcome", "setting": "[7]", "result": "inactive"}, {"measurement": "outcome", "setting": "[8]", "result": "inactive"}]}, {"smiles": "N=C1c2ccccc2CN1CC(=O)c1ccc(Cl)c(Cl)c1", "values": [{"measurement": "growth inhibition", "setting": "[1]", "result": 16, "unit": "%"}, {"measurement": "inhibition", "setting": "[2]", "result": 1, "unit": "%"}, {"measurement": "inhibition", "setting": "[3]", "result": 0, "unit": "%"}, {"measurement": "growth inhibition", "setting": "[4]", "result": "98% (active)"}, {"measurement": "outcome", "setting": "[5]", "result": "inactive"}, {"measurement": "outcome", "setting": "[6]", "result": "inactive"}, {"measurement": "outcome", "setting": "[7]", "result": "inactive"}, {"measurement": "outcome", "setting": "[8]", "result": "inactive"}]}]}
